Compound activity as filed in PubChem.
GRK2 inh: compounds blocking aptamer binding on GRK2 – biochemical, human GRK2, bead flow cytometry, HTS, primary screen. inhibition of aptamer binding, % at 10 µM. Beta-adrenergic receptor kinase 1 (Homo sapiens), P25098. hit rate 0.59% among 330,000. AID 488847, 2010. FAM-aptamer displacement from GRK2;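 active means inhibition of aptamer binding above 40%, roughly 3 SD of noise, on plates passing a quality check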;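 further: median bead fluorescence of bound FAM aptamer so fluorescent compounds give negative values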
TMEM16A inh: TMEM16A chloride channel inhibitors, primary screen, cell-based, HTS | HEK293 TMEM16A/YFP iodide influx fluorescence, ionomycin | normalized B-score (activity score, 25-100; higher = stronger inhibition) at 10 µM | hit rate 1.2% among 310,000;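 active means ratio plate-corrected score three or more library SD toward inhibition, starting fluorescence score within five deviations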;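 further: score derived from kinetic fluorescence span divided by baseline fluorescence per well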
NOD2-RIPK2 inh: NOD2-RIPK2 binding disruptors in cells, primary screen, fluorescence, CHO cells, BLA complementation. Receptor-interacting serine/threonine-protein kinase 2 (Homo sapiens), O43353. CCF4 ratio. inhibition, % at 4.98 µM. hit rate 0.38% among 360,000; in the data active means inhibition above about 21%
TMEM16A act: TMEM16A chloride channel activators or potentiators, primary screen, cell-based, HTS | Anoctamin-1 (Mus musculus), Q8BHY3 | HEK293 TMEM16A/YFP-H148Q/I152L, iodide quench fluorescence; active compounds read low | B-score at 10 µM | hit rate 0.3% among 340,000;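 active means fluorescence-ratio B-score plate-corrected deviation score at least 3 library SD below zero, with starting fluorescence score within 5 deviations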;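 further: channel opened by trigger with iodide after compound preincubation; score built on the fluorescence ratio of max minus min over baseline; more negative score means more quench and so TMEM16A activation or potentiation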
TLR9-MyD88 block: inhibitors of TLR9-MyD88 association in cells, primary screen, cell-based, CHO, BLA complementation, fluorescence; Toll-like receptor 9 (Homo sapiens) + Myeloid differentiation primary response protein …; CCF4 FRET ratio; inhibition, % at 4.98 µM; hit rate 0.21% among 340,000;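 active means inhibition above the mean over all tested compounds plus 3 SD, cut at about 21% in these data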
TLR4 MyD88 comp: inhibitors of TLR4-MyD88 association in cells, primary screen, cell-based, HeLa CL3-4, BLA complementation, FRET ratio | Toll-like receptor 4 (Homo sapiens) + Myeloid differentiation primary response protein … | HeLa CL3-4 TLR4/MyD88 BLA complementation | inhibition, % at 8.4 µM | hit rate 0.18% among 200,000 | AID 861, 2007; in the data active means inhibition above about 25%
A number is an active result; . = inactive; / = no result given. The list is not random: actives were taken first. Their share in the collection is about 2.2%.

SMILES	GRK2 inh	TMEM16A inh	NOD2-RIPK2 inh	TMEM16A act	TLR9-MyD88 block	TLR4 MyD88 comp
O=C1c2c(O)ccc(O)c2C(=O)c2c(NCCNCCO)ccc(NCCNCCO)c21	99	.	.	.	.	/
COc1ccc(C(=O)C(C)OC(=O)CCN2C(=O)C3CC=CCC3C2=O)cc1 (stereo unspecified)	.	/	.	.	.	/
O=C(NC(=S)NC1C2CC3CC(C2)CC1C3)c1ccccc1 (stereo unspecified)	.	.	.	-4.7	.	/
Cc1cccc(C)c1NC(=O)C(C1CC1)n1c(-c2ccc(-c3ccccc3)cc2)nc2ccccc21 (stereo unspecified)	/	/	.	/	/	/
C[C@H]1CN=C(Nc2ccccc2)N1CC1CCCCCC1	.	.	.	-6.7	.	/
COC(=O)c1sc(-c2ccc(C(C)(C)C)cc2)cc1NC(=O)c1ccccc1C(=O)O	.	100	.	.	.	/
CCOC(=O)C1=C(C)NC(=O)NC1c1ccc(OC(=O)c2ccco2)cc1 (stereo unspecified)	.	.	.	.	.	.
CSc1nc(C)cc(C)c1S(=O)(=O)c1ccccc1C	.	.	.	.	.	.
CN(C(=O)c1cccc(COc2ccc(Cl)cc2Cl)c1)c1ccccc1	.	25	.	.	.	.
CC1(C)SC(=S)N(/N=C/c2ccc(O)cc2)C1N(O)C(=O)Nc1ccc([N+](=O)[O-])cc1 (stereo unspecified)	.	100	.	.	.	.
COc1ccc(NC(=O)CSCC(=O)NCc2ccco2)cc1	.	.	.	.	.	/
Cc1ccc(NC(=O)c2c(Cl)nc3ccccn23)cc1	.	.	.	-6.1	.	.
CCN(CC(=O)Nc1ccc(N2CCOCC2)cc1)C(=O)c1ccc(C(F)(F)F)cc1	.	.	.	.	.	.
COc1ccc(C)cc1Nc1n[n+](-c2ccccc2)c(-c2c(Cl)cccc2Cl)s1	.	100	/	/	/	/
O=C1c2ccccc2C(Nc2ccc(F)c(Cl)c2)N1Cc1ccco1 (stereo unspecified)	.	.	.	-22	.	.
Cc1ccc2c(c1)CCCN2S(=O)(=O)c1cccc(C(=O)Nc2ccccc2C(=O)O)c1	.	100	.	.	.	/
CC(=O)Nc1ccc(-c2csc(Nc3cc(C)ccn3)n2)cc1	.	.	.	.	.	.
Cc1oc(-c2cc(F)ccc2F)nc1CN(C)Cc1ccc2nccnc2c1	.	.	.	.	.	.
COCc1cc(=O)n2[nH]cc(-c3ccsc3)c2n1	.	.	.	.	.	/
Cc1cccc(NC(=O)c2cc3ccccc3o2)c1	.	.	.	.	.	.
O=C(CN1c2cccc3cccc(c23)S1(=O)=O)Nc1ccccc1F	.	.	.	-7.8	.	/
C[C@H](CO)N1C[C@H](C)[C@@H](CN(C)C(=O)NC2CCCCC2)Oc2ccc(NC(=O)Nc3ccc(C(F)(F)F)cc3)cc2C1=O	.	/	.	-5.02	.	/
COc1ccc(NC(=O)Cn2nnc(C(=O)NCc3ccc4c(c3)OCO4)c2N)c(OC)c1	.	.	.	.	.	/
O=C(Nc1cccc(Cl)c1)N1CCN2C(=O)c3ccccc3C12c1ccccc1 (stereo unspecified)	.	25	.	.	.	.
Cc1ccc(NC(=O)CSc2nc3c(c(=O)[nH]2)CN(Cc2ccc(F)cc2)CC3)cc1C	.	.	.	-12	.	.
SMILES	GRK2 inh	TMEM16A inh	NOD2-RIPK2 inh	TMEM16A act	TLR9-MyD88 block	TLR4 MyD88 comp
C[C@@H](NC(=O)/C(C#N)=C/c1ccc(O)c(O)c1)c1ccccc1	.	.	.	.	.	/
COc1cccc(/C=C/C(=O)OCC(=O)Nc2cccc(S(=O)(=O)NC3=NCCCCC3)c2)c1	.	/	.	.	.	/
C=CCC[C@H](CCCCC)OC(=O)/C=C/[C@@H](O)[C@H](O)C[C@H](O)CC=C	/	/	.	/	/	/
CCOC(=O)C1CCN(c2nc(-c3ccccc3)nc3c2oc2ccccc23)CC1	.	.	.	.	.	.
O=C(OCc1nnc(-c2ccc([N+](=O)[O-])cc2)o1)c1ccc(F)c(S(=O)(=O)N2CCOCC2)c1	/	/	.	.	.	/
N#C/C(=C\c1cccc([N+](=O)[O-])c1)c1nnc2n1CCCCC2	100	.	.	.	.	.
CCOC(=O)[C@]12CCCC=C1N(Cc1ccco1)C(=O)[C@H](CC(=O)NCCc1ccccc1OC)C2	/	/	.	/	/	/
CCN(CC)CC(C)CNC(=O)CC(C(=O)N1CCc2ccccc21)n1ccnc1 (stereo unspecified)	.	.	.	.	.	.
Cc1cccc(C)c1NC(=S)N1CCCN(C)CC1	.	.	.	-5.7	.	.
O=C(O)c1ccc(NNC(=S)Nc2cc(C(F)(F)F)ccc2Cl)cc1	.	.	.	.	.	/
O=C(NCCc1ccccc1)C1c2ccccc2C(=O)N1Cc1cccs1 (stereo unspecified)	.	.	.	.	.	.
Cc1nc2cc(C(=O)OCC(=O)NC34CC5CC(CC(C5)C3)C4)ccc2n1-c1ccccc1	41	.	.	.	.	.
COc1ccccc1-n1c(=O)c(C#N)c(-c2ccc([N+](=O)[O-])cc2)c2cc(C(=O)c3cc(F)ccc3O)cnc21	.	.	.	.	.	.
O=C(CN1c2cccc3cccc(c23)S1(=O)=O)Nc1ccc(F)c(F)c1F	.	/	.	-5.1	.	/
COc1ccc(/C=C(/C(=O)c2cccs2)N2C=CC=CC2=C(C#N)C#N)cc1	/	/	.	-5	.	.
O=C(/C=C/c1ccc(Cl)cc1Cl)NCCSCc1ccccc1	.	100	.	.	.	.
CC(Sc1nc(N)cc(=O)[nH]1)C(=O)NC1CCCCC1 (stereo unspecified)	.	.	.	-9.7	.	.
Cc1cc2cc(CNC(=O)COc3ccccc3)ccc2n1C	.	.	.	.	.	/
Cc1ccc(F)c(NC(=O)/C(C#N)=C(\O)c2ccc(C(C)(C)C)cc2)c1	.	25	.	.	.	.
O=C(NC12CC3CC(CC(C3)C1)C2)c1cccnc1Cl	.	.	.	.	.	/
Cc1nn(Cc2ccc(C(=O)Nc3ccccc3C(F)(F)F)o2)c(C)c1Br	.	.	.	.	.	.
OCC1OC(n2cnc3c(NCc4ccccc4O)ncnc32)C(O)C1O (stereo unspecified)	/	/	.	.	.	/
CCOc1cc2c(cc1O)C(=NOC)CC1C2CCC2(C)C(O)CCC12 (stereo unspecified)	/	/	.	-6.6	.	/
Cc1onc(-c2ccccc2)c1C(=O)N(CC(C)C)c1c(N)n(CC(C)C)c(=O)[nH]c1=O	.	/	.	.	.	/
CCCSc1cc(NCCOC(=O)CCC)c([N+](=O)[O-])c2nonc12	.	.	.	.	.	.
CCCCCC(=O)Nc1ccc(N2CCN(C(=O)CCC)CC2)cc1	.	100	.	.	.	.
